Screening data from PubChem.
D1 antagonist = Antagonist of Human D 1 Dopamine Receptor: qHTS; D(1A) dopamine receptor (Homo sapiens), P21728; HEK293 TREx D1 cells, calcium flux, dopamine EC80; stronger effect = lower value; activity change, negative = inhibition, % at 10 µM; 3.2% of 360,000 active; AID 504652, 2011; in the data active = activity change below about -30%; note: % is set by controls: 0 for no effect and ±100 for the full control effect
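HEK293 T-REx cells expressing inducible, force-coupled D1 receptor; no-wash Ca dye, 30–90 min RT. Cmpd → 180 s read at 1 Hz → EC80 DA → 180 s read.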
D3 ag = qHTS of D3 Dopamine Receptor Agonist: qHTS | max activation, % | 0.58% of 410,000 active | D(3) dopamine receptor (Homo sapiens), P35462 | D3R DiscoveRx beta-arrestin cells, luminescence, 90 min; in the data active = max activation above about 30%; note: 0% is about no effect
Target sequence (P35462 whole entry, looked up): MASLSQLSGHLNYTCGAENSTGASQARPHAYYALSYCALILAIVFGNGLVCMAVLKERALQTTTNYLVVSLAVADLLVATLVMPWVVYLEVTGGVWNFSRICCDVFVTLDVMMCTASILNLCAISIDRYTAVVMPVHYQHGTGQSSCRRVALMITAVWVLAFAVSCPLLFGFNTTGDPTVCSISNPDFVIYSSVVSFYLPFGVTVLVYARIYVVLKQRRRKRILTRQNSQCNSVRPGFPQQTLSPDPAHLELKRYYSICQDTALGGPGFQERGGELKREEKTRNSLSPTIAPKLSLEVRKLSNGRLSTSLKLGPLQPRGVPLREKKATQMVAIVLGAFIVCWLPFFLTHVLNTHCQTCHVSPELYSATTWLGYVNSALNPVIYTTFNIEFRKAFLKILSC
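Agonist mode: compounds and dopamine controls were applied to plated cells for 90 min at 37 degrees C after an overnight attachment at 1500 cells/well. Luminescent read-out followed 30 - 60 minutes at room temperature with DiscoveRx detection reagent.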
D1 potentiator = Potentiators of Human D1 Dopamine Receptor: qHTS | D(1A) dopamine receptor (Homo sapiens), P21728 | HEK293 TREx D1 cells, calcium flux, dopamine EC20 potentiation | potentiation, % at 10 µM | 0.036% of 360,000 active; in the data active = potentiation above about 30%; note: 0% is about no effect
D3 antag = qHTS of D3 Dopamine Receptor Antagonist: qHTS; D(3) dopamine receptor (Homo sapiens), P35462; D3R cells, DiscoveRx beta-arrestin luminescence, antagonist mode; stronger effect = lower value; max response, negative = inhibition, %; 2.5% of 360,000 active; in the data active = max response below about -50%; inconclusive = no clear call, values can overlap the other calls; note: % is set by controls: 0 for no effect and ±100 for the full control effect
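Cells plated overnight at 1500 cells/well, then exposed to library compounds with dopamine controls for 90 minutes at 37 degrees C. DiscoveRx reagent added for 30–60 minutes at room temperature; luminescence read, quantitative HTS format.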
D1 ag = Allosteric Agonists of the Human D1 Dopamine Receptor: qHTS | activation, % at 2 µM | 1% of 360,000 active | AID 504660, 2011 | HEK293 T-REx D1 cells, calcium flux, agonist mode; in the data active = activation above about 30%; note: 0% is about no effect
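Inducible HEK293 T-REx D1 cells, force-coupled to calcium signalling, were plated at 4000 cells/well with tetracycline and held overnight at 30 C. After no-wash calcium dye loading, compound-evoked calcium rise over 180 s flagged agonists.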
* marks the source's active call; other numbers are inactive results; ? = inconclusive; / = no result given. Sampled rows, rich in hits. Any-hit rate of the full collection: about 6%.

SMILES | D1 antagonist | D3 ag | D1 potentiator | D3 antag | D1 ag
COc1cc(CN(CCc2c(C)[nH]c3ccc(C)cc23)C(=S)NC(C)(C)C)cc(OC)c1OC | -25.5 | 0.6 | -8.9 | 21.3 | 30.2*
Cc1ccc2c(=O)cc(C(=O)Nc3c(C(=O)Nc4cccc(Cl)c4)oc4ccccc34)oc2c1 | -46.5* | 2.9 | 2.5 | / | -1.8
O=C(c1ccc(F)cc1)C(CCCCCC(CN1CCOCC1)C(=O)c1ccc(F)cc1)CN1CCOCC1 (configuration not stated) | 1.2 | -13.4 | 0.2 | -58.2* | 6.0
O=S1(=O)C=C[C@@H](CO)N1Cc1ccc(Br)cc1 | / | 4.5 | / | 0.9 | /
CCOc1ccc(CNC(=O)c2cnc3sc(N4CCCCCC4)nn3c2=O)cc1OC | -16.4 | -13.3 | -4.8 | / | -0.3
CC(C)c1nn2c(=O)cc(COC(=O)c3ccccc3NC(=O)C3CCCCC3)nc2s1 | 2.4 | -11.1 | -0.3 | / | -1.3
COc1ccccc1-c1cc(C(=O)Nc2c(C)nn(Cc3ccc(Cl)cc3)c2C)no1 | -16.4 | 5.6 | -0.9 | / | 1.6
Cc1ccc(N2C(=O)c3ccc(C(=O)N4CCN(Cc5ccccc5)CC4)cc3C2=O)cc1 | -47.5* | -14.5 | -5.0 | -24.0 | 58.5*
COc1ccc(NC(=O)CSc2nnnn2C2CCCCC2)c(OC)c1 | 3.9 | 3.4 | -1.0 | -6.7 | 0.3
O=C(CCc1[nH]c2ccccc2c1Sc1ccccc1)NCCO | 5.6 | -3.9 | -6.6 | -19.0 | 47.6*
CCCC12CN3CC(C)(CN(C1)C3c1ccc(CC)cc1)C2=O (configuration not stated) | 7.3 | 2.3 | 1.8 | / | 4.7
CCOC(=O)C1=C(C)NC(SCC(N)=O)=C(C#N)C1c1cccs1 (configuration not stated) | 34.8 | -21.4 | -5.0 | -13.6 | 2.0
CCN(CC)CCNC(=O)COc1ccc(Cl)cc1 | / | -17.3 | / | / | /
COc1cc2c(cc1OC)C(c1ccc(Cl)cc1)N(c1ccc(C)c(F)c1)C(=O)C2 (configuration not stated) | 1.4 | -12.9 | 0.1 | / | 5.6
Cc1ccc(S(=O)(=O)c2nc(Nc3ccccc3)sc2Cl)cc1 | -1.5 | 1.0 | -4.0 | -3.9 | 2.5
COc1ccc(OC)c(NC(=O)C2(C)CCN2C(=O)C(C)(C)c2ccccc2)c1 (configuration not stated) | / | -2.5 | / | 5.0 | /
CCOc1ccccc1N(CC(=O)Nc1ccccc1C(=O)O)S(C)(=O)=O | -44.5* | -5.0 | -5.8 | -8.0 | 0.1
Cc1ccc(S(=O)(=O)N2CCOCC2)cc1NC(=O)COC(=O)CCC(=O)c1ccc(F)cc1 | -30.9* | -0.6 | -7.1 | 9.2 | 4.1
CCCc1cc(=O)[nH]c(SCC(=O)Nc2nc3ccc(OCC)cc3s2)n1 | 3.9 | 3.3 | 5.8 | 35.4 | 0.9
Cc1ccc(C(=O)OCCN(C)Cc2ccccc2)cc1 | 1.4 | -9.4 | -4.2 | -29.0 | -0.7
COc1cccc(CNC(=O)c2nc(Cn3nc(C)c(Br)c3C)no2)c1 | -8.6 | -0.4 | -0.2 | / | 6.2
CC1Cc2ccccc2N1C(=O)CSc1nnc(-c2cccc(Cl)c2)o1 (configuration not stated) | -4.5 | -12.0 | 0.3 | / | 1.4
O=C(NC1CC1)c1cc2cc(Br)ccc2s1 | -32.0* | 10.1 | -11.6 | -6.1 | 6.8
COc1ccccc1OCCCCCCN1CCOCC1 | 10.1 | -13.9 | -1.2 | -20.4 | -0.6
O=C(C(=O)N1CCCc2ccccc21)c1c[nH]c2ccccc12 | / | 3.5 | / | 7.6 | /
CCc1cccc(CN2CCC(CNC(=O)Nc3ccc(Cl)cc3)CC2)c1 | -43.7* | -15.4 | -7.5 | 3.2 | 38.9*
O=C(Nc1nc2n(n1)C(c1ccc(Cl)cc1)CC(c1ccc(Cl)cc1)N2)c1ccco1 (configuration not stated) | 6.9 | -11.5 | 9.6 | -53.5* | 1.3
COc1cccc(=O)c2c(C)n(-c3cc(C)cc(C)c3)c(C)c12 | 4.3 | 5.8 | 6.8 | -65.4* | 15.0
N#Cc1ccc(OC(=O)c2cc(-c3ccc4c(c3)OCCO4)on2)cc1 | -8.2 | -14.7 | 0.5 | / | 33.4*
COc1cccc(/C=C/C(=O)NNC(=O)c2ccccc2)c1OC | / | 0.1 | / | -18.2 | /
